This note sets out measurements from PubChem BioAssay AID504466 (National Center for Advancing Translational Sciences (NCATS), 2011).

Among all 330,000 compounds or so, about 4,200 (1.3%) were called active. Roughly 6% stayed inconclusive and do not appear here. The call rests on the fitted dose curve; in most records, active means well fitted activation curve with a large enough effect; inconclusive means small, poorly fitted or top-dose-only effect; inactive means no such curve, though single readings can be large or run the other way. The entries come from a sample that favours actives as a whole. A call without a number means that no potency is given here.
Potency means the concentration at half of the fitted maximal effect.

A short description of this assay: qHTS screen for small molecules that induce genotoxicity in human embryonic kidney (HEK293T) cells expressing luciferase-tagged ELG1. Further: nearly all actives have a fitted effect of over 60% in size. As to conditions: HEK293T ELG1-luciferase reporter, luminescence, 16 h; series mostly up to 46 µM. In outline: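 DMSO vehicle served as control against compound-treated ELG1-luciferase HEK293T cells; exposure lasted 16 hr at 37 °C and 5% CO2, followed by ONE-Glo luminescence detection after 30 min.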
For orientation: Quantitative high-throughput screening tests each substance at several concentrations.
For the compound `Cc1ccc(Cl)cc1NC(=O)c1ccccn1`, the Potency entry is “inactive”.

Take `CCC1CCCCN1C(=S)NC(=O)c1ccco1` (stereo not drawn): the Potency entry is “inactive”.

On to `C[C@H](CO)N1C[C@H](C)[C@@H](CN(C)Cc2ccc(-c3ccccc3)cc2)Oc2ccc(NC(=O)Cn3cnnn3)cc2C1=O`, for which the Potency result is “inactive”.

Regarding `COc1cccc(-c2nc3cc(C)ccc3o2)c1`, the Potency was 1.3 µM (active).

Regarding `C[C@@H]1CN([C@@H](C)CO)C(=O)c2cc(NC(=O)C3CC3)ccc2O[C@H]1CN(C)C`, the Potency entry is “inactive”.

Take `CC(=O)Nc1ccc(NC(=S)NC(=O)/C=C/c2ccccc2)cc1`: the Potency result is “inactive”.

Consider `CC1CCCCC1NC(=O)Cn1cnc2c1c(=O)n(C)c(=O)n2C` (stereo not drawn), for which the Potency result was “inactive”.

For `COc1c(O)cc2oc(-c3ccc(O)c(O)c3)cc(=O)c2c1O`, the Potency was 20.6 µM (active).

Consider `Clc1ccc(-c2csc(-c3ccncc3)n2)cc1`, for which the Potency result was “inactive”.

On to `C/C(CC(=O)Nc1ccc(N(C)C)cc1)=N\NC(=O)c1ccccc1F`, for which the Potency entry was “inactive”.

As to `CCNC(=S)N1CCN(S(=O)(=O)c2ccc(Cl)s2)CC1`, the Potency result was “inactive”.

As to `O=C(NCc1ccccn1)c1cc2ccccc2oc1=O`, the Potency is 14.6 µM (active).

Regarding `COc1ccc2[nH]c3c(c2c1)CCN1C(=O)C(CC(=O)NCc2cccc(C(F)(F)F)c2)C[C@H](C(=O)N2CCOCC2)[C@@]31C` (stereo partly drawn), the Potency entry was “inactive”.

`Cc1ccc(C(=O)NCCNC(=O)c2cnccn2)cc1`: the Potency entry was “inactive”.

In the case of `CCCCSc1nnc(-c2ccc(C)cc2)o1`, the Potency was 2.06 µM (active).

On to `CC[C@@H](C)[C@@H]1CN([C@@H](C)CN2CCC[C@H]2CN2C(N)=NC[C@H]2C(C)C)C(=N)N1CCc1ccc(Cl)c(Cl)c1`, for which the Potency result was “inactive”.

Take `CCn1c(SCC(=O)Nc2ccc3c(c2)OCCO3)nnc1-c1ccncc1`: the Potency entry was “inactive”.

For the compound `Cc1cc2nc(SCCN3CCOCC3)[nH]c2cc1C`, the Potency was 18.4 µM (active).

Consider `Cc1ccc(N/C=C/C(=O)c2ccccc2)cc1C`, for which the Potency is 0.92 µM (active).

Take `CC(=O)c1cccc(OCC(=O)OCC(=O)Nc2cc(S(=O)(=O)N3CCCCC3)ccc2C)c1`: the Potency entry is “inactive”.

Turning to `COc1cc(OC)cc(C(=O)NCC(=O)OCC(=O)NC(C)CCc2ccccc2)c1` (stereo not drawn), the Potency entry is “inactive”.

For `CC[C@]12c3[nH]c4ccc(OC)cc4c3CCN1C(=O)C(CC(=O)NCc1ccco1)C[C@@H]2C(=O)N1CCN(C(=O)C2CC2)CC1` (stereo partly drawn), the Potency result is “inactive”.

In the case of `CC1CN/C(=C\C(=O)c2ccc(Br)cc2)C(=O)N1` (stereo not drawn), the Potency was 1.3 µM (active).

Consider `Cc1ccsc1C(=O)NNC(=O)COc1ccc(Br)cc1`, for which the Potency result is “inactive”.

As for `COc1cccc(C(=O)Nc2nc3ccc(S(C)(=O)=O)cc3s2)c1`, the Potency result is “inactive”.

As to `CCN(C[C@H]1N[C@@](CC)(C(=O)OC)[C@H]2C(=O)N(Cc3ccccc3)C(=O)[C@@H]12)S(=O)(=O)c1ccc(C(F)(F)F)cc1`, the Potency result is “inactive”.

Take `O=C(COC(=O)c1ccccc1)Nc1ccccc1Sc1ccccc1`: the Potency entry was “inactive”.

Regarding `O=C(Nc1cccc(S(=O)(=O)NC2=NCCC2)c1)c1ccc(F)cc1F`, the Potency entry was “inactive”.

Regarding `O=C(COC(=O)Cn1cnc2ccccc21)Nc1cccc2c1C(=O)c1ccccc1C2=O`, the Potency entry was “inactive”.

As for `CC(OC(=O)c1ccc([N+](=O)[O-])cc1)C(=O)NCC1CCCCC1` (stereo not drawn), the Potency result is “inactive”.

On to `Cc1cccc(C(=O)OCC(=O)NC(C)C2CC3CCC2C3)c1O` (stereo not drawn), for which the Potency result was “inactive”.

With `COc1cccc(-c2sc3ccc(OC)cc3c2-c2ccc(OCCN3CCCCC3)cc2)c1`, the Potency result is “inactive”.

Consider `COc1ccc(-c2noc(-c3cccc(OC)c3OC)n2)cc1OC`, for which the Potency is 3.26 µM (active).

As for `O=C(COc1ccccc1F)Nc1nc(-c2ccccn2)cs1`, the Potency entry was “inactive”.

For the compound `O=C(Nc1ccccc1)c1ccc(NC(=O)c2cccs2)cc1`, the Potency entry is “inactive”.

Regarding `Cc1cc(C(=O)NCCc2ccc(Cl)cc2)c(C)o1`, the Potency was 18.3 µM (active).

As for `Cc1ccc(S(=O)(=O)Nc2ccc3c(c2)C(=O)N([C@H](C)CO)C[C@@H](C)[C@@H](CN(C)C(=O)Nc2cccc4ccccc24)O3)cc1`, the Potency entry is “inactive”.

`C#CCOCCOCCOCCNc1nc(N2CCN(C(=O)[C@H](CCCN=C(N)N)n3cc(C(N)[C@@H](C)CC)nn3)CC2)nc(N2CCN(C(=O)[C@H](CO)n3cc([C@@H](N)C(C)C)nn3)CC2)n1` (stereo partly drawn): the Potency entry is “inactive”.

For the compound `COc1ccc(S(=O)(=O)N2CCOCC2)cc1NC(=O)c1ccc(OCC(C)C)c(OC)c1`, the Potency result is “inactive”.

For `CCN(C(=O)CSc1nnc2ccccn12)C1CCS(=O)(=O)C1` (stereo not drawn), the Potency entry was “inactive”.

On to `Cc1ccc2c(c1)NC(=O)[C@@]1(C)[C@@H](c3ccccc3)[C@H]3COc4ccc(Cl)cc4[C@@H]3N1C2=O`, for which the Potency entry is “inactive”.

For `COc1ccc(C(=O)OCC(=O)Nc2cccc(C(C)=O)c2)cc1OC`, the Potency entry is “inactive”.

Consider `O=C(COC(=O)c1ccco1)Nc1ccc(Cl)cn1`, for which the Potency result was “inactive”.

For `CCCCOc1ccc(-c2ncc(C(=O)OCC)c(N)n2)cc1`, the Potency is 10.3 µM (active).

With `Cc1noc(C)c1S(=O)(=O)N(C)C[C@H]1Oc2ccc(NC(=O)C3CCCCC3)cc2C(=O)N([C@H](C)CO)C[C@@H]1C`, the Potency entry was “inactive”.

Turning to `CSc1ccccc1NC(=O)c1cc(C2CC2)on1`, the Potency is 23.1 µM (active).

For `O=C(Cn1cnc2c(OCc3ccccc3)ncnc21)NCCCn1ccnc1`, the Potency result was “inactive”.

For `COc1ccc(-c2n[nH]c(C)c2-c2ccccc2OC)c(O)c1`, the Potency entry was “inactive”.

As for `CCc1noc(C)c1C(=O)Nc1nc(-c2ccccc2)cs1`, the Potency entry is “inactive”.

Regarding `COC(=O)c1ccc(CNC(=O)c2ccc3oc(C(C)C)nc3c2)cc1`, the Potency is 20.6 µM (active).

Turning to `Cc1ccc(N2CCN(/N=C/c3cccs3)CC2)cc1`, the Potency entry was “inactive”.

On to `COc1cccc(Nc2nc(N)c([N+](=O)[O-])c(NCc3ccco3)n2)c1`, for which the Potency entry was “inactive”.

With `COc1ccc(-c2noc(CCCC(=O)NC3CCCC3)n2)cc1OC`, the Potency entry was “inactive”.

For `CC(C)C(=O)Nc1ccc2oc(=O)ccc2c1`, the Potency entry was “inactive”.

On to `Cc1ccc(-n2nc3cc(C)c(NC(=O)c4cccnc4)cc3n2)cc1`, for which the Potency entry is “inactive”.

For the compound `O=C(COC(=O)COc1ccccc1F)Nc1cccc(S(=O)(=O)N2CCCCC2)c1`, the Potency result was “inactive”.

Turning to `COc1cc(/C=C/C(=O)OCC(=O)c2ccccc2)cc(OC)c1OC`, the Potency entry was “inactive”.

Turning to `COc1ccccc1-c1cc(C(=O)N2CCCCC2)no1`, the Potency is 3.66 µM (active).

Consider `CCOC(=O)c1oc2ccccc2c1NC(=O)c1cccs1`, for which the Potency result was “inactive”.

In the case of `COc1ccccc1Cc1nc(-c2ccc(C)cc2)no1`, the Potency is 18.4 µM (active).

On to `Cc1ccc(C(=O)CSc2ccccc2C(=O)O)cc1`, for which the activity change, positive = activation is 12.5% [at 9.26 µM] (inactive).

With `O=C(CN1CCN(c2ccccn2)CC1)N1CCc2ccccc21`, the Potency entry is “inactive”.

For `Cc1nn2c(=O)cc(COC(=O)c3ccc(NC(=O)C(C)(C)C)cc3)nc2s1`, the Potency result was “inactive”.
